ST2 inh – IL1RL1 inhibition. hit rate 2.3% among 78,000. AID 1259354. inhibition, % for hits at 17 µM. AlphaLISA ST2-Fc/biotin-IL-33 interaction, 1 h; in the data active means inhibition above about 30%
Target sequence (Q01638 whole entry, looked up): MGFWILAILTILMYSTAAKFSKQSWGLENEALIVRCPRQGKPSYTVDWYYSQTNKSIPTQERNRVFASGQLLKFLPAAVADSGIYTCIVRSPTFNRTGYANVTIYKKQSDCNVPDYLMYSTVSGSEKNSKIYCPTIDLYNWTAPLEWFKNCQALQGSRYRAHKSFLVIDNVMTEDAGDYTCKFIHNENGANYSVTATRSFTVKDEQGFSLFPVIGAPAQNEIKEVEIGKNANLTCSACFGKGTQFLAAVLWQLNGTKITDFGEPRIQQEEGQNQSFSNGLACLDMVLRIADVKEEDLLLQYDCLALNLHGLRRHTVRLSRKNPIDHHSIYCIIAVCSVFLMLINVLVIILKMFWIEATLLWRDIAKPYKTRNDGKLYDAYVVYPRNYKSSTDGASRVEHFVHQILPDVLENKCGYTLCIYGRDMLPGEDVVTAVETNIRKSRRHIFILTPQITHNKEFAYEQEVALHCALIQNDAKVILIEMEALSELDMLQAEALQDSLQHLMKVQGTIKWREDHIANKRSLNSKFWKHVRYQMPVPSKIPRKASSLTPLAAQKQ
* = called active by the depositor; i = inactive; ! = not confirmed by another sample. Shown is part of a subset that was picked to be rich in hits.

SMILES	ST2 inh
Cn1c(=O)[nH]c(=O)c2[nH]c(N3CCCCCC3)nc21	i
O=C(CSc1nnc2c3ccccc3n(CCc3ccccc3)c2n1)N1CCOCC1	33%*
COc1ccc(C=O)c(C(=O)O)c1OC	i
CCN1/C(=C/C=c2/sc3nc4ccccc4n3c2=O)C=Cc2ccccc21	43%*
Cc1ccccc1Nc1nnc(Cc2ccccc2)c(=O)[nH]1	i
CCc1c(-c2ccccc2)nc2ccccc2c1C(=O)N1CCCC1	i
Cc1oc2c(CN(C)C)c(O)ccc2c(=O)c1Oc1ccccc1F	i
COc1ccccc1/C=C/C1=NC(=C\c2ccc([N+](=O)[O-])cc2)/C(=O)O1	i
CSCC(=O)N1CCOC(Cc2cccc3ccccc23)C1 (stereo not drawn)	i
CN1C(=O)S/C(=C/c2ccccc2OCc2ccc(C(=O)O)cc2)C1=O	i
O=C1NN=C(c2ccccc2O)C1[N+](=O)[O-] (stereo not drawn)	i
CC(=O)c1cccc(C(=O)N2C[C@H](N(C)C)C[C@H]2CO)c1	i
Cc1ccc(N2CN=c3s/c(=C\c4cccnc4)c(=O)n3C2)cc1	30%*
CN(c1ccccc1)S(=O)(=O)c1ccc(C(=O)Nc2sc3c(c2C(N)=O)CCC3)cc1	i
CCOc1cc(C(Nc2ccccn2)c2ccc3cccnc3c2O)ccc1O (stereo not drawn)	i
COc1ccccc1C(=O)N/C(=C\c1ccc2c(c1)OCO2)C(=O)NCCC(=O)O	i
CC(=O)c1ccccc1-c1cccc(C(=O)NC(C)C)c1	i
CCOC(=O)C1C(=O)C=C(c2cccs2)CC1c1ccc(OC)c(OC)c1 (stereo not drawn)	i
CC1=C(C(=O)OC2CCCCC2)C(c2ccc(Br)cc2)n2nnnc2N1 (stereo not drawn)	i
O=C(N[C@H]1CO[C@H]2[C@@H]1OC[C@H]2O)c1ccccc1	i
Nc1nonc1-c1noc(COc2ccc(F)cc2)n1	i
CCOc1ccc(/C=C2/OC(=O)c3c2cc(C)[nH]c3=O)cc1OC	51%*
COc1ccc(C2C(C#N)=C(N)OC3=C2C(=O)CC(C)(C)C3)cc1COc1ccc(Cl)cc1 (stereo not drawn)	i
O=C1C(Nc2ccc(O)cc2)=CC(=NS(=O)(=O)c2cccs2)c2ccccc21	88%*
O=C(c1ccc(S(=O)(=O)N2CCOCC2)cc1)N1CCN=C1SCc1ccccc1	i
SMILES	ST2 inh
COc1ccc(OC)c(C2N(c3ccc(Cl)c(Cl)c3)C(=O)C3CCCN32)c1 (stereo not drawn)	i
O=C(c1ccccc1Br)N1N=C(c2ccc(Br)cc2)CC1c1ccco1 (stereo not drawn)	i
COc1ccc(OC)c(CNc2ccc3c(c2)ncn3C)c1	36%*!
Cc1ccc(F)c(-c2ncccc2NC(=O)C(C)C)c1	i
Cc1cc2nc(Cc3cccc(F)c3)c(=O)n(C)c2cc1C	i
Cc1nccn1-c1c2c(c(C#N)c3nc4ccccc4n13)CCC2	i
Cc1ccc(-c2nc3ccccn3c2Nc2ccc3c(c2)OCCO3)o1	35%*
COc1ccc(-c2cn3ccccc3n2)cc1F	i
O=C(O)c1cccc(NC(=O)c2cccc(S(=O)(=O)Nc3ccc(Cl)cc3)c2)c1	i
CCN(CC)c1ccc(CNc2ccc3c(c2)ncn3CC)cc1	52%*!
O=C(CC(=O)c1ccc([N+](=O)[O-])cc1)c1ccccc1	i
Cc1ccc2c(Cl)c(C(=O)NCc3cccs3)sc2c1	i
Cc1cc2nc(COc3ccc(Cl)cc3NC(=O)CC(C)C)cc(=O)n2o1	i
COc1ccc2cc(C(=O)NC(C)=O)c(=Nc3ccc(C#N)cc3)oc2c1	37%*
O=C(C1CN(c2nccc(CCC(F)(F)F)n2)CCN1)N1CCCC1 (stereo not drawn)	i
O=C(NCCOC(=O)C1COc2ccccc2O1)c1ccncc1 (stereo not drawn)	i
COc1cc(C2C(C#N)=C(N)Oc3n[nH]c(C)c32)ccc1O (stereo not drawn)	i
Cc1nn(C(=O)c2ccco2)c(C)c1Sc1ccccc1	i
O=C1NC(c2cccc(Br)c2)Nc2ccccc21 (stereo not drawn)	i
CC1=C(C(=O)Nc2cccc(C)n2)C(c2ccccc2C(F)(F)F)C2=C(CCCC2=O)N1 (stereo not drawn)	i
COc1ccc(-c2nnc(Nc3c(C)n(C)n(-c4ccccc4)c3=O)c3ccccc23)cc1	i
C=CCOc1cc(Br)c(/C=C2/NC(=O)NC2=O)cc1OC	i
O=C(Nc1ccc(Oc2ccccc2)cc1)C1CC1	i
CCN(CC)c1ccc(NC(=O)c2ccccc2Br)c(C)c1	i
O=C(O)c1ccc(NC2=NC3CS(=O)(=O)CC3S2)cc1 (stereo not drawn)	i
SMILES	ST2 inh
O=C(COc1cc(=O)n2c(n1)SCCC2)c1ccccc1	64%*
CC1CCCCN1CCNS(=O)(=O)c1ccc2c(c1)CCN2C(=O)C1CC1 (stereo not drawn)	i
COc1ccc(CC(=O)Nc2cccc(C)c2)cc1	i
COc1ccc(S(=O)(=O)N2CCN(c3nc(C)cc(Nc4ccccc4)n3)CC2)cc1C	34%*
Brc1cnc2nc(COc3ccccc3)[nH]c2c1	35%*
c1ccc(COc2ccc(CN3CCN(c4ncccn4)CC3)cc2)cc1	i
CN1CCCN(Cc2ccc(F)cc2)CC1	i
c1ccc(CCCN2CCOCC2)cc1	i
CC(C)(C)C1CCc2onc(C(=O)NCc3ccc(Cl)cc3)c2C1 (stereo not drawn)	i
NC1=NN(c2ccccc2)CC1	40%*
CCC(C)OC(=O)C1=C(C)NC2=C(C(=O)C(C(=O)OC)C(C)C2)C1c1ccc(O)cc1 (stereo not drawn)	i
O=C(CSc1nc2ccccc2s1)Nc1nc2ccc([N+](=O)[O-])cc2s1	i
Cc1cccc(NC(c2cccc(F)c2)c2ccc3cccnc3c2O)n1 (stereo not drawn)	i
Nc1ccnn1-c1ccccc1	i
Cc1ccc(N2C(=O)NC3CC2(C)Oc2ccccc23)cc1 (stereo not drawn)	i
N#Cc1c(NC(=O)c2cc(-c3ccc4c(c3)OCO4)on2)sc2c1CCC2	i
Cc1cc(NCCO)n2c(nc3ccccc32)c1C#N	i
O=C(C1CCCC1)N1CCN=C1SCc1cccc(Cl)c1	i
Cc1ccccc1Nc1sc(C(=O)c2ccccc2)c(N)c1C#N	i
Cc1ccc2oc(-c3ccc(NC(=O)c4cccnc4)cc3O)nc2c1	i
Cc1ccc(C(=O)/C=C(\c2ccccc2)N2CCCCC2)cc1	30%*
N#CC1=C2SCN(Cc3ccco3)CN2C(=O)CC1c1ccccc1Cl (stereo not drawn)	i
COc1c(Br)cc(Br)cc1/C=C1\C(=O)N(c2ccccc2)N=C1C	i
O=Cc1ccc(S(=O)(=O)c2ccc(Cl)cc2)cc1	i
O=C(Nc1c(C(=O)Nc2cccc(F)c2)oc2ccccc12)c1ccco1	i
O=C(c1cc(C2CC2)[nH]n1)N1CCCCC1c1cccnc1 (stereo not drawn)	i
CC(=O)N1CCc2c(nc(N(C)C)nc2N(C)Cc2ncc[nH]2)C1	i
CCN(C(=O)C1CCCN1S(=O)(=O)c1cccc2nsnc12)c1cccc(C)c1 (stereo not drawn)	i

Source: PubChem BioAssay (Paczesny and Yang Labs, IUPUI and University of Michigan)
